# Measured values from PubChem BioAssay.
# The source made the active and inactive calls.
# Assays:
# [1] = optical density shifts of acrAB sulA E. coli – strain DRC41, OD650, 48 h, E. coli filamentation inducer project, primary screen (AID 1152); conditions: higher = more signal, called active from +8 up or from −8 down;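 also: E. coli MC1000 strain DRC41 lacking acrAB efflux pump and sulA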
# [2] = probe aLefty1 binding on compound microarray – biochemical, small-molecule microarray, 635/667 nm fluorescence, primary screen (AID 1153); conditions: higher = more signal;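 also: score merges spot fluorescence with signal-to-noise ratio from the scanned slide images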
# [3] = plasmodial surface anion channel blockers, osmotic lysis – cell-based, P. falciparum Indochina, OD700, 1 h, primary screen (AID 1154); conditions: P. falciparum Indochina infected RBC osmotic lysis, higher = more signal, called active from +8 up or from −8 down
# [4] = plasmodial surface anion channel blockers, osmotic lysis – cell-based, P. falciparum Indochina, OD700, 2 h, primary screen (AID 1155);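 also: lysis reports solute entry through the parasite surface anion channel PSAC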; conditions: P. falciparum Indochina infected erythrocytes, higher = more signal, called active from +8 up or from −8 down
# [5] = changes in parasitized red cell lysis, either direction – P. falciparum Indochina, OD700, 3 h, PSAC antagonist project, primary screen (AID 1156); conditions: P. falciparum-infected erythrocytes, osmotic lysis, higher = more signal, called active from +8 up or from −8 down
# [6] = plasmodial surface anion channel blockers, osmotic lysis – cell-based, P. falciparum Indochina, OD700, 18 h, primary screen (AID 1157); conditions: P. falciparum Indochina infected erythrocytes, osmotic lysis OD700, 18 h; higher = more signal, called active from +8 up or from −8 down
# [7] = S6 kinase pathway phospho-S6 level changes – cell-based, A549, cytoblot, luminescence, serum-stimulated, primary screen (AID 1158); conditions: 5 h, higher = more signal;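 also: serum-stimulated A549 lung adenocarcinoma cells; signal is phosphorylated S6 detected by cytoblot immunostaining with HRP secondary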
# [8] = biological target: NADPH oxidase 2 (Homo sapiens) (UniProt P04839); assay: compounds shifting NOX2 Amplex Red fluorescence – cell-based, HEK293-NOX2, PMA-stimulated, NOX inhibitor project, primary screen (AID 1159); conditions: 45 min, higher = more signal, called active from +8 up or from −8 down; also: test concentration not given here
# [9] = biological target: NADPH oxidase 4 (Homo sapiens) (UniProt Q9NPH5); assay: compounds shifting NOX4 Amplex Red fluorescence – cell-based, HEK293-NOX4, tetracycline-induced, NOX inhibitor project, primary screen (AID 1160); conditions: HEK293-NOX4, Amplex Red H2O2 fluorescence, 45 min; higher = more signal, called active from +8 up or from −8 down
# [10] = biological target: NADPH oxidase 5 (Homo sapiens) (UniProt Q96PH1); assay: compounds shifting NOX5 Amplex Red fluorescence – cell-based, HEK293-NOX5, NOX inhibitor project, primary screen (AID 1161); conditions: HEK293-NOX5, ionomycin, 45 min, higher = more signal
# [11] = compound effects on lung adenocarcinoma cell viability – A549, calcein-AM fluorescence, 48 h, basal, profiling panel (AID 1162); conditions: higher = more signal; also: test concentration not given here
# [12] = compound effects on differentiated 3T3-L1 adipocyte viability – cell-based, 3T3-L1 adipocytes, calcein-AM fluorescence, 48 h, basal, profiling panel (AID 1163); conditions: 3T3-L1 adipocytes viability, higher = more signal; also: test concentration not given here
# [13] = compound effects on hepatocellular carcinoma cell viability – HepG2, calcein-AM fluorescence, 48 h, basal, profiling panel (AID 1164); conditions: higher = more signal; also: test concentration not given here
# [14] = compound effects on multiple myeloma cell viability – MM1S, calcein-AM fluorescence, 48 h, basal, profiling panel (AID 1165); conditions: higher = more signal; also: test concentration not given here
# [15] = calcein-AM signal in unstimulated myeloma cells – cell-based, calcein-AM fluorescence, 48 h, PK04 Diversity Set, profiling panel (AID 1166); conditions: RPMI8226 myeloma viability, higher = more signal;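 also: cells grown under basal conditions without added stimulus; test concentration not given here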
# [16] = JC-1 mitochondrial signal, unstimulated HepG2 cells – cell-based, JC-1 fluorescence, 24 h, 100 nL compound, profiling panel (AID 1167); conditions: HepG2 mitochondrial potential, higher = more signal; also: test concentration not given here
# [17] = JC-1 mitochondrial signal, unstimulated adipocytes – cell-based, JC-1 fluorescence, 3T3-L1 adipocytes, 24 h, 100 nL compound, profiling panel (AID 1168); conditions: JC-1 mitochondrial fluorescence, higher = more signal, called active from +8 up or from −8 down; also: test concentration not given here
# [18] = JC-1 mitochondrial signal, unstimulated myeloma cells – cell-based, JC-1 fluorescence, RPMI8226, 24 h, 100 nL compound, profiling panel (AID 1169); conditions: JC-1 mitochondrial potential fluorescence, higher = more signal; also: test concentration not given here
# [19] = JC-1 mitochondrial signal, unstimulated MM1S myeloma – cell-based, JC-1 fluorescence, 24 h, 100 nL compound, profiling panel (AID 1170); conditions: MM1S mitochondrial potential, higher = more signal; also: test concentration not given here
# [20] = resazurin metabolic signal in A549 cells – cell-based, resazurin fluorescence, 24 h, PK04 Diversity Set, profiling panel (AID 1171); conditions: A549 viability, higher = more signal, called active from +8 up or from −8 down; also: test concentration not given here
# NADPH oxidase 4 (Homo sapiens), sequence (Q9NPH5 whole entry, looked up): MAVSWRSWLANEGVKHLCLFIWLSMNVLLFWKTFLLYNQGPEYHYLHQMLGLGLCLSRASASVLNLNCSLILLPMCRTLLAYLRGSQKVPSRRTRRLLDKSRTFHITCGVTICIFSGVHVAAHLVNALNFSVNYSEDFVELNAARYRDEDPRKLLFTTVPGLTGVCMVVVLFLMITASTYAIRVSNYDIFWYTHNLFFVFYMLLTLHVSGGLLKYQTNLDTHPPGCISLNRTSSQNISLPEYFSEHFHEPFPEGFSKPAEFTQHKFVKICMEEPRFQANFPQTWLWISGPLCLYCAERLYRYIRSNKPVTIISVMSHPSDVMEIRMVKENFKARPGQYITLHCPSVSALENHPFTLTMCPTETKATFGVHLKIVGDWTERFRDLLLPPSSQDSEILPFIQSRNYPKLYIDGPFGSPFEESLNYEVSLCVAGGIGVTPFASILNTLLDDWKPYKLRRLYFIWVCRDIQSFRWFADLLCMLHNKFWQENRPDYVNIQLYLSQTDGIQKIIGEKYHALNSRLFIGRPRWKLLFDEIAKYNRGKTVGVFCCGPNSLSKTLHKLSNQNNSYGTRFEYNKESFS
# NADPH oxidase 2 (Homo sapiens), sequence (P04839 whole entry, looked up): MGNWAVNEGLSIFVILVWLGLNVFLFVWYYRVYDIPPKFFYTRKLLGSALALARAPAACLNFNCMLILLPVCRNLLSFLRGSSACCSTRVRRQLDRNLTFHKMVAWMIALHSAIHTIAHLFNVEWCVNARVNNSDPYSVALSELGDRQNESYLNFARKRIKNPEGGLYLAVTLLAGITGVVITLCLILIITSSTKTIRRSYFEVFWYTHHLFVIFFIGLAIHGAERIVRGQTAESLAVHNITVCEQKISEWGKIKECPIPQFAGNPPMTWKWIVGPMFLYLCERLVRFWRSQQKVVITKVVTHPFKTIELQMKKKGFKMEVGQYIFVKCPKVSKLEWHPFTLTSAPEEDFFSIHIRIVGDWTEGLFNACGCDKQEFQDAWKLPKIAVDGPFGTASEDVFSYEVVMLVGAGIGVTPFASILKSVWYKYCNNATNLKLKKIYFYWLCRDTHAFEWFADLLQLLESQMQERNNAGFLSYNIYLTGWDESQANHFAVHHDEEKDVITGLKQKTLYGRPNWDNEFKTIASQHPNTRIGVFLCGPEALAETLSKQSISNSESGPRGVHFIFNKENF
# NADPH oxidase 5 (Homo sapiens), sequence (Q96PH1 whole entry, looked up): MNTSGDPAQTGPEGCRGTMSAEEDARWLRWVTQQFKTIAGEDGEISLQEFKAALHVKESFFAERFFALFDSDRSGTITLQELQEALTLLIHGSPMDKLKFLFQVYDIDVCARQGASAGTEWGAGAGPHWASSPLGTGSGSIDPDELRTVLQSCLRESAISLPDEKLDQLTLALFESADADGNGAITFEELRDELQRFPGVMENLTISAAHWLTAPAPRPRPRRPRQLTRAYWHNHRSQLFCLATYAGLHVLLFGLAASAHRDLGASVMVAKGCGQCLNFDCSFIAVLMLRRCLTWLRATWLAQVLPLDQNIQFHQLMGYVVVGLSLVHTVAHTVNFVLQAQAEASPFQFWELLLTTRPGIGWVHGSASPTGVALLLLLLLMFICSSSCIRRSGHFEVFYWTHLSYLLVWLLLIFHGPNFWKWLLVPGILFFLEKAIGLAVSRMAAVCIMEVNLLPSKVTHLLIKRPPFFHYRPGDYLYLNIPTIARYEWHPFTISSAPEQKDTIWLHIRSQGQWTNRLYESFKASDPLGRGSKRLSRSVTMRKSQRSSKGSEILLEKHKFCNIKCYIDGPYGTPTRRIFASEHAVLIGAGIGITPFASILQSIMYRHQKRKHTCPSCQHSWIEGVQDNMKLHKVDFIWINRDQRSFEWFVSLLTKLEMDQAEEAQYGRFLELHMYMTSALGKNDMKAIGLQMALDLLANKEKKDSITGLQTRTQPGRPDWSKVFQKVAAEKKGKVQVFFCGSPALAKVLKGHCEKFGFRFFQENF
SMILES,z-score [1],composite z-score [2],z-score [3],z-score [4],z-score [5],z-score [6],z-score [7],z-score [8],z-score [9],z-score [10],z-score [11],z-score [12],z-score [13],z-score [14],z-score [15],z-score [16],z-score [17],z-score [18],z-score [19],z-score [20]
CC(C)[Si]1(C(C)C)OCc2cc(C3CC3)nc(-c3ccccc3)c21,2.37 (inactive),-0.0573,2.84 (inactive),0.201 (inactive),0.531 (inactive),-0.15 (inactive),1.34,1.86 (inactive),1.06 (inactive),-1.28,0.0145,1.06,-0.899,-0.319,-1.54,-0.012,1.6 (inactive),-0.373,0.542,1 (inactive)
COc1ccc(CCNC(=O)[C@@]2(c3ccc([N+](=O)[O-])cc3)CC(=O)N(C(C)C)[C@@H]2c2ccc(CO)cc2)cc1,1.6 (inactive),-0.0353,4.07 (inactive),0.208 (inactive),1.44 (inactive),0.621 (inactive),0.54,0.891 (inactive),0.433 (inactive),0.24,0.755,1.52,-0.627,0.701,0.159,-0.0592,-0.209 (inactive),1.05,0.323,0.1 (inactive)
Cc1ccc(S(=O)(=O)N2[C@@H](c3ccccc3)C(C(=O)O)=CC[C@H]2c2ccccc2)cc1,-1.57 (inactive),-0.0501,0.432 (inactive),0.798 (inactive),0.605 (inactive),0.83 (inactive),-0.259,-0.127 (inactive),-0.375 (inactive),-2.32,-0.0225,-0.426,-0.335,-0.107,-1.25,-0.923,-0.17 (inactive),0.621,0.675,-1.08 (inactive)
CC[C@H]1C2=C3C(CC[C@H]4C(OC)OC[C@](C)([C@@H]34)N(C(=O)OC(C)(C)C)C2)C(CO)C1CO (stereo not given in full),-0.36 (inactive),0.631,-0.51 (inactive),-0.909 (inactive),-0.337 (inactive),-2.25 (inactive),1.59,-0.108 (inactive),-0.269 (inactive),-2.77,-0.499,0.561,0.656,1,0.586,-0.528,0.0846 (inactive),-0.38,-1.26,-1.28 (inactive)
CCCC=C(CCC)[C@@H](NS(=O)(=O)c1cccc(C(F)(F)F)c1)c1ccc(C(=O)OC)cc1,-0.77 (inactive),1.6,-0.82 (inactive),-0.868 (inactive),-0.723 (inactive),-1.41 (inactive),0.213,0.139 (inactive),0.449 (inactive),1.87,-0.336,-0.0748,-1.07,-0.008,-0.341,-1.25,-0.413 (inactive),0.0542,-1.04,0.206 (inactive)
[N-]=[N+]=NCc1ccccc1C[C@]1(C(=O)N2CCCCC2)N=C(c2ccc(OCCCO)cc2)O[C@H]1c1ccccc1CN=[N+]=[N-],-0.481 (inactive),0.42,16.1 (active),3.02 (inactive),2.16 (inactive),1.16 (inactive),-0.574,0.545 (inactive),-0.692 (inactive),-0.824,0.0482,0.628,-0.503,-2.92,-4.22,0.675,-0.539 (inactive),-1.19,-1.69,-0.179 (inactive)
CN1CCC(CCCO)=CC1C1CC1 (stereo not given),1.08 (inactive),-0.0984,-0.369 (inactive),-1.58 (inactive),-1.01 (inactive),-1.9 (inactive),0.591,0.575 (inactive),-0.0075 (inactive),0.0296,0.4,0.852,-0.879,-0.833,0.174,1.32,0.57 (inactive),0.201,0.389,-0.0682 (inactive)
CC(=O)NCCCC[C@@H]1NC(=O)[C@H]2C[C@@H](C(=O)NCCCCCCN(C)C)[C@@H](c3ccc(O)cc3)N2C1=O,-0.233 (inactive),0.538,1.32 (inactive),0.461 (inactive),1.92 (inactive),0.0071 (inactive),0.144,-0.768 (inactive),-1.51 (inactive),-0.479,-0.345,1.03,-1.23,-0.327,-0.551,-0.755,0.154 (inactive),0.669,0.116,-1.27 (inactive)
C[C@@H]1NC(=O)[C@H](Cc2ccccc2)NC(=O)[C@@]23C(=O)N[C@@H](Cc4ccccc4)C2[C@H](C)[C@@]2(C)O[C@H]2C3/C=C/C/C=C\CNC1=O (stereo not given in full),-1.13 (inactive),-0.169,1.87 (inactive),0.316 (inactive),0.134 (inactive),-0.0643 (inactive),-0.248,0.832 (inactive),-0.951 (inactive),0.906,-0.0598,0.523,-0.706,0.0254,-1.65,-0.971,-0.206 (inactive),0.814,0.546,-0.207 (inactive)
